From ChEMBL document CHEMBL3433997, “St. Jude Leishmania screening dataset” (2016)

What follows are molecules tested against Solute carrier family 2, facilitated glucose transporter member 1 (Homo sapiens) (UniProt P11166) (assay: ST_JUDE_LEISH: Cytotoxicity at 2uM final concentration against transgenic Leishmania Mexicana promastigotes LmGLUT1 that are glucose transport deficient and complemented with the human glucose transporter GLUT1. Activity is measured by DNA content using SYBR green in vitro).
Solute carrier family 2, facilitated glucose transporter member 1 (Homo sapiens), sequence (P11166 whole entry): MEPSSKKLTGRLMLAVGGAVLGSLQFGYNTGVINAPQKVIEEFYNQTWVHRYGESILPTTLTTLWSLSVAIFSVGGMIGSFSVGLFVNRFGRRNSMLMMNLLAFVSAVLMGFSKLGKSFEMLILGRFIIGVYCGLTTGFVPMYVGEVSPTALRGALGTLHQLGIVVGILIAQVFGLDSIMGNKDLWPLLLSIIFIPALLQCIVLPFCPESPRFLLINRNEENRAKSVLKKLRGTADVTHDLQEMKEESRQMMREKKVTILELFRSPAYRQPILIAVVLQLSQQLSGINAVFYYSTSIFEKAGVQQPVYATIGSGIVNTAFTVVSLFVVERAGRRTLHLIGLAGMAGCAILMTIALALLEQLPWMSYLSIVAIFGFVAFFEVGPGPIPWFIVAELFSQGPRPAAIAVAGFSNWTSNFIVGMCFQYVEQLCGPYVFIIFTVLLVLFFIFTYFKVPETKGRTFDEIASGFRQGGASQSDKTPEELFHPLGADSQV
Format: functional
For `O=C(NCCCCCN1CCC(c2c[nH]c3ccccc23)CC1)Nc1cccc(Cl)c1`, the inhibition was 2.7%. With `CC(C)CCN1CCC(Oc2ccc(NC(=O)c3ccco3)cc2Cl)CC1` the inhibition was 7.85%. In the case of `CCCc1ccc(Nc2nc(C)cc(N(CC)CCCN3CCCCC3)n2)cc1`, the inhibition is reported as -3.11%. Work on `COc1ccc2nccc([C@@H](O)CN3CCC(NCc4cc5ccccc5o4)CC3)c2c1` yielded an inhibition of 10.1%. Molecule `Cc1nc(-c2cccc(Nc3nccc(NCC(O)c4cccc(C(F)(F)F)c4)n3)c2)cs1` (stereo unspecified) has an inhibition of 1.56%. For `Clc1cccc(-c2nc(Nc3ccnc(-c4ccc(CN5CCOCC5)cc4)c3)c3ccccc3n2)c1`, the inhibition was 4.42%. `COc1cc(C(C)C)nc2ccc(NC(=O)c3ccc(C(=O)Nc4ccc5nc(C(C)C)cc(OC)c5c4)cc3)cc12` showed an inhibition of 6.44%. `CCCCCCCN1CCC(CC(=O)Nc2ccnc3ccc(OC)cc23)CC1` gave an inhibition of 11.3%. Molecule `COc1cc(OCCCCCCON2C(=N)N=C(N)NC2(C)C)cc(OC)c1OC` has an inhibition of 7.66%. `CC1(CCCCN2CCC(c3c[nH]c4cnccc34)CC2)C(=O)Nc2cccc(Cl)c21` (stereo unspecified) gave an inhibition of 0.37%. Molecule `COc1ccc(NC(=O)[C@H](Cc2ccccc2)Nc2cc(C)nc(NCCc3cccs3)n2)cc1` has an inhibition of 2.27%. `COc1cc(Nc2nccn3c(-c4ccsc4)cnc23)cc(OC)c1OC` gave an inhibition of 7.63%. `Cc1[nH]c(C)c(-c2ccc(-c3cccc(Cl)c3)nc2)c(=O)c1Cl` was tested, and the inhibition was 0.79%. In the case of `CCn1cc(C=C2Oc3c(ccc(O)c3CN3CCCCC3C)C2=O)c2ccccc21` (stereo unspecified), the inhibition is reported as 4.31%. `COc1ccc(C(=O)Nc2cc(Br)c3c(c2)CNCC3)cc1C(F)(F)F` showed an inhibition of 4.52%. `Cc1cc(C(F)(F)F)n2nc(C(=O)N(C)Cc3cncn3Cc3ccc(F)cc3)cc2n1` gave an inhibition of 0.88%.
